3T3 cytotox – cytotoxic compounds in NIH 3T3 cells; Potency, µM (titrated, usually from 96.7 µM), most hits filed as inhibitors; AID 1345082; NIH 3T3 viability, CellTiter-Glo ATP luminescence, 48-72 h; 4.3% of 94,000 active; also: nearly all actives have a fitted effect of over 55% in size
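Cytotoxicity was measured by CellTiter-Glo ATP luminescence after 48 or 72 h compound exposure at 37 °C. Mouse NIH 3T3 fibroblasts were seeded at 400 cells/well and dosed by 23 nL pin transfer.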
FLuc inh – inhibitors of firefly (Photinus pyralis) luciferase | P08659 | purified P. pyralis luciferase, luminescence, biochemical | 2.5% of 76,000 active | Potency, µM (highest dose often 115 µM), actives largely listed as inhibitors; also: nearly all actives have a fitted effect of over 65% in size
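Purified P. pyralis luciferase (10nM final) in 50mM Tris acetate pH 7.5, 10mM Mg acetate, 0.01% Tween-20, 0.05% BSA with 10uM D-luciferin and 10uM ATP. Compounds titrated qHTS. Luminescence imaged on CCD.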
GPT2 inh – GPT2 alanine aminotransferase inhibition; Q8TD30; Recombinant GPT2, coupled pyruvate oxidase/HRP Amplex Red fluorescence; Potency, µM (doses to about 57.7 µM), hits mostly inhibitors; 0.25% of 100,000 active; AID 1671188; also: nearly all actives have a fitted effect of over 60% in size
Target sequence (Q8TD30 whole entry, looked up): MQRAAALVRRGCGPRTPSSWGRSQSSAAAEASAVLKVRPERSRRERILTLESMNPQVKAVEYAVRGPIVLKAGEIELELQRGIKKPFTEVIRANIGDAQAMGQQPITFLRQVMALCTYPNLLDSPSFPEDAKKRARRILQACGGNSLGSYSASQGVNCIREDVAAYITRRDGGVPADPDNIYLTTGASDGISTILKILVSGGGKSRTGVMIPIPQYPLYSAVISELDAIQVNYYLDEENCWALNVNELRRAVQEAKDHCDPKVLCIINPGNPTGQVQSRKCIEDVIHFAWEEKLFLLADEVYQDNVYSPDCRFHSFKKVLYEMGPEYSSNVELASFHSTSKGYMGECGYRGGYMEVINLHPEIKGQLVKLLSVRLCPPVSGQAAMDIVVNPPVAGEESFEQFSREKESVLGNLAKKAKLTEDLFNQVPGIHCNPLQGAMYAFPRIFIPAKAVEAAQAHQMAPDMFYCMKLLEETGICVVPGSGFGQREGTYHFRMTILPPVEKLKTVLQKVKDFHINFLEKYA
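Recombinant GPT2 (10ng/uL) with 250uM a-KG and 2mM L-alanine, 30 min at room temperature, in HEPES pH 7.5 buffer. Pyruvate detected by pyruvate oxidase/HRP/Amplex Red fluorescence after 30 min in the dark; AOA (50uM) as positive control.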
NPR1 antag – human Npr1 receptor antagonism; AID 1347048; Potency, µM (doses to about 46.3 µM), actives largely listed as inhibitors; P16066; HEK293 hNpr1 GloSensor cGMP, ANP-stimulated luminescence; 1.6% of 76,000 active; calls by dose curve; also: nearly all actives have a fitted effect of over 60% in size
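HEK293 cells stably expressing human Npr1 and cGMP GloSensor pGS-40F, loaded 2 h with 2% GloSensor reagent, given compound 30 min at room temperature. Luminescence read before and 20 min after 0.1 nM hNppA.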
HEK cytotox – cytotoxic compounds in HEK 293 cells; HEK 293 viability, ATP luminescence (CellTiter-Glo), 48-72 h; Potency, µM (titrated, usually from 115 µM), hits mostly inhibitors; 6.6% of 94,000 active; also: nearly all actives have a fitted effect of over 60% in size
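qHTS cytotoxicity; HEK 293, 250 cells/well; compound pinned; 48 or 72 hr, 37 degree Celsius, 5% CO2, 95% humidity; CellTiter-Glo, 10 min RT; luminescence (ATP).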
Hits are given with their value; i = inactive; ? = inconclusive; nt = no result given; ! = not confirmed by another sample; [ ] = dose if it differs, or a comment. In the library only some 10% were active in any assay of this set; here they are far more common. Unless noted, calls follow the shape of the dose curve; as a rule, active = well fitted curve in the direction sought with a large enough effect; inconclusive = small, poorly fitted or top-dose-only effect, or another doubt; inactive = no such curve, though single readings can be large; an effect the other way counts as inactive or inconclusive.

SMILES	3T3 cytotox	FLuc inh	GPT2 inh	NPR1 antag	HEK cytotox
COCC(=O)N1CCCN(Cc2cccnc2)c2ccccc21	i	i	i	i	?
CC(C)(C(=O)NCCc1ccccn1)C1CCOCC1	i	i	i	i	i
COc1ccccc1Nc1ccnc(N2CCCC(C(=O)NCc3ccc(F)c(F)c3)C2)n1 (centres undefined)	13µM	nt	i	nt	?
COC(=O)NC1CCN(C(=O)c2ccc(-c3ncccc3C#N)cc2)CC1	i	nt	i	nt	i
CNC(=O)c1cc(C2CC2)nc2onc(C3CCCN(C(=O)c4ccccc4F)C3)c12 (centres undefined)	i	nt	nt	nt	?
O=C(c1nc(-c2cc(Cl)cc(Cl)c2)c2ccccn12)N1CCOCC1	i	i	i	i	?
Cc1cnc(-c2ccncc2)n1CC1CCN(C(=O)CCCc2ccccc2)C1 (centres undefined)	i	nt	i	nt	i
CCN(CC)C(=O)c1cccc(-c2ccc(OCCn3ccnc3)cc2)c1	?	i	i	i	45µM
COc1ccc2[nH]c(C[C@@H]3C[C@@H](C(C)C)[C@H](CN(C)C)C=C3C)nc2n1	89µM	i	i	i	?
OCCN1CCN(c2ccc(-c3nc(-c4cccc(C(F)(F)F)c4)no3)cn2)CC1	25µM	28µM	i	?	?
COc1ccc(CCNC(=O)C2CCCN2C(=O)c2cccc(-c3cccnc3)c2)cc1 (centres undefined)	i	nt	nt	nt	i
Cc1noc(C)c1C(=O)N1Cc2ccccc2CC2(CCN(C)C2)C1 (centres undefined)	79µM	nt	i	nt	79µM
C=CCNC(=O)[C@@H]1Cc2cn(Cc3cccnc3)c3cccc(c23)[C@H](CC(C)C)N1	?	i	i	i	50µM
CC(C)n1cc(-c2cc(C(=O)N(C)Cc3cccnc3)c3cc(F)ccc3n2)cn1	i	35µM	i[11.5 µM]	i	?
COC1C(=O)N(c2cccc(F)c2)C12CCN(C(=O)CC1CCN(C(C)=O)CC1)CC2 (centres undefined)	i	i	i	i	i
O=C1Nc2ccccc2CC12CCN2Cc1ccc(F)cc1 (centres undefined)	i	i	i	i	?
Cc1nnc2ccc(N3CCC(NC(=O)c4ccc(C(F)(F)F)cc4)C3)nn12 (centres undefined)	i	nt	nt	nt	i
O=C1Nc2ccccc2CC12CCN(Cc1ccc(OC(F)(F)F)cc1)C2 (centres undefined)	?	i	i	?	28.2µM
COCCCNC(=O)c1cc(-c2ccc(F)cc2)c2nncn2n1	?	nt	?	nt	i
CC(=O)N1CCC[C@@H]1C(=O)N1CCCC(c2nc3ccncc3[nH]2)C1 (some centres undefined)	i	nt	i	nt	i
COc1ccc(Nc2ccnc(N3CCCC(C(=O)N4CCCC(C)C4)C3)n2)cc1 (centres undefined)	44.7µM	nt	i	nt	?
O=C(C[C@@H]1CCNC[C@@H]1Cc1cc(CN2CCCCC2)on1)N1CCN(c2ccccc2)CC1	?	i	i	i	?
C=CCNC(=O)[C@@H]1Cc2cn(CC3CC3)c3cccc(c23)[C@H](CC(C)C)N1	?	i	i	i	50.1µM
COCCCNC(=O)[C@@H]1Cc2cn(Cc3cc(C)on3)c3cccc(c23)[C@H](CC(C)C)N1	?	i	i	i	35µM
CCc1ncc2c(N3CC4CCC(C3)N4CC(F)(F)F)nc3ccccc3n12	?	nt	?	nt	40µM
SMILES	3T3 cytotox	FLuc inh	GPT2 inh	NPR1 antag	HEK cytotox
O=C(C1CCCN1C(=O)c1ccc(Cl)cc1)N1CCC(c2nc3ncccc3[nH]2)CC1 (centres undefined)	i	nt	i	nt	i
O=C(c1ccn[nH]1)N1CCCCC1c1nc(CCOCC2CCCC2)no1 (centres undefined)	?	i	i	35.5µM	?
COc1ccc(CC(=O)NC2CCN(c3cc(-c4ccc(Cl)cc4)[nH]n3)C2)cc1 (centres undefined)	?	i	?	i	28.2µM
O=C(NCC1CC1)c1nc2c(o1)CCN(Cc1cccc(F)c1)CC2	?	i	i	?	?
COCCc1nc(-c2cnc(C3CC3)nc2)n(-c2ccc(F)cc2F)n1	89.1µM	i	i	i	?
Cc1ccc(NC(=O)N2CCN(c3nnnn3-c3ccc(Cl)c(C)c3)CC2)cc1F	?	nt	i	nt	?
O=C(O)C1CN(C(=O)c2csc(-c3cccs3)n2)CCO1 (centres undefined)	i	i	i	i	i
Cc1noc(-c2cn(C3CCN(C(=O)C4(c5ccccc5)CC4)CC3)nn2)n1	i	i	i	i	i
O=C(NC1CCCCC1)c1nc2sccn2c1-c1cccnc1	i	nt	i	nt	i
O=C(NC1CC1)c1nc(-c2ccc(Cl)cc2Cl)c2ccccn12	?	i	i	i	35µM
O=C(c1cc2n(n1)CC(c1ccc3c(c1)OCO3)OC2)N1CCN(c2ccccc2)CC1 (centres undefined)	?	i	i	?	?
CC(=O)c1ccc(NC(=O)O[C@@H]2CO[C@H]3[C@@H]2OC[C@@H]3NC(=O)COc2ccccc2)cc1	?	i	i	i	?
COc1ccc(-n2nc(C3CCN(Cc4cccn4C)CC3)[nH]c2=O)cc1	?	i	i	i	39.8µM
COc1ccccc1-c1ccc(C(=O)N2CCC(NC(=O)c3ccccc3F)CC2)cc1	?	nt	i	nt	?
c1ccc(CN2CCNc3cnc(-c4ccc(N5CCOCC5)cc4)cc3C2)cc1	?	20µM	i	28.2µM	50.1µM
C[C@@]12C(=O)N(CC3CC3)c3ccccc3[C@@H]1[C@@H](C(N)=O)CN2C(=O)Nc1ccc2c(c1)OCO2	i	nt	i	nt	?
Cc1nn(C)c2nc(-c3ccccn3)nc(N3CCC(c4ccc(F)cc4)C3)c12 (centres undefined)	i	i	?	i	39.8µM
CN(C)c1cccc(-c2cnc(Nc3cccc(N[S+](C)(=O)[O-])c3)c3c2CCO3)c1	?	?	i	?	20µM
O=C(Cc1ccc(Cl)cc1)Nc1cccc(-c2nnc3n2CCCC3)c1	?	i	?	i	50.1µM
COc1ccc(CN2C(=O)[C@@H]3C[C@@H](CN3Cc3ccc4c(c3)OCO4)Oc3ccccc32)cc1	i	i	i	i	i
COc1ccccc1CC(=O)N1CCCc2ncc(C(=O)Nc3cccc(C(F)(F)F)c3)cc21	?	i	?	i	50µM
COc1ccc(NC(=O)O[C@@H]2CO[C@H]3[C@@H]2OC[C@@H]3NCc2ccc(-c3ccccc3)cc2)cc1	?	?	i	5.6µM	35µM
N#Cc1ccc(CN2CCC3(CC(c4cccc(C(F)(F)F)c4)=NO3)C2)cc1 (centres undefined)	?	nt	i	nt	?
Cc1ccc(CNC(=O)N2CCCC(c3noc(COc4ccccc4)n3)C2)cc1 (centres undefined)	?	i	i	i	?
COc1cc2c(cc1OC)C(C[C@H]1CN(S(=O)(=O)c3ccc(Cl)cc3)CC[C@H]1CC(=O)O)=NCC2	i	i	?	i	i
CC(Cc1ccc2c(c1)OCO2)CN1CCC(CO)(CN2CCCC2)CC1 (centres undefined)	40µM	i	i	i	?

Screening data deposited in PubChem by National Center for Advancing Translational Sciences (NCATS).
